ELG1 DNA repair: inhibitors of ELG1-dependent DNA repair in HEK293T cells; Potency, µM (series often up to 46.1 µM), most hits filed as inhibitors; 330,000 tested, 2.3% active; HEK293T ELG1-luciferase reporter, luminescence, 16 h; DNA damage induced by 5-fluorouridine; AID 504467; note: nearly all actives have a fitted effect of over 55% in size
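5-Fluorouridine DNA damage + compound/DMSO, 2,000 cells/well, 16 h, 37 °C/5% CO2. ONE-Glo, 30 min RT, luminescence. Readout = decrease in reporter signal.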
SMN2 splice up: SMN2 splice variant enhancement. HEK293 SMN2-luciferase splicing reporter, luminescence, 30-36 h. Potency, µM (titrated, usually from 46.1 µM), hits mostly activators. 210,000 tested, 2.8% active. AID 1458; note: nearly all actives have a fitted effect of over 55% in size
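qHTS luciferase splicing reporter: luminescence rises when SMN2 exon 7 is included in transfected HEK293 cells. Compound exposure lasted 30-36 h at 37C, with 4.5 mM final sodium butyrate as control, followed by a ONE-Glo read.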
FLuc counter: firefly luciferase modulation, counter-screen for miR-21 project; purified FLuc, Km substrates, luminescence inhibition; P08659; 360,000 tested, 6.9% active; Potency, µM (top dose mostly 57.5 µM), most hits filed as inhibitors; note: nearly all actives have a fitted effect of over 55% in size
Target sequence (P08659 whole entry, looked up): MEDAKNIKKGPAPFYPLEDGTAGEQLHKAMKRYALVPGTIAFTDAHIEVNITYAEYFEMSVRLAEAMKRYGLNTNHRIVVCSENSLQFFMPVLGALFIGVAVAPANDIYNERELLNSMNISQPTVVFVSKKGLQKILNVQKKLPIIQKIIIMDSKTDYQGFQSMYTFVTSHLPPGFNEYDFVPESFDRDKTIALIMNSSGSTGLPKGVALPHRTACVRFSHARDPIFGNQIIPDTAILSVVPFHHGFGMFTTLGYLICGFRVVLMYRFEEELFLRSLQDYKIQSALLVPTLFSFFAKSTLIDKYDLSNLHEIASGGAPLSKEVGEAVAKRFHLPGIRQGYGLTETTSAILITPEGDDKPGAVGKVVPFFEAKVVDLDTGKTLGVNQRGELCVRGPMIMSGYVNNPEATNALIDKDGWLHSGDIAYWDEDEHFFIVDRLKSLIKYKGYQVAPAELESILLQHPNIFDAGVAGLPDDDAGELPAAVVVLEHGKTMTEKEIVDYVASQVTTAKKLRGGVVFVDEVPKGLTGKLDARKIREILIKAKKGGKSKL
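Purified P. pyralis luciferase (10nM final) with 10uM D-luciferin and 10uM ATP (Km levels) in 50mM Tris acetate pH 7.5, 10mM Mg acetate, 0.01% Tween-20, 0.05% BSA; qHTS 6-point titration, ~60 µM downward; luminescence read.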
NPC1 prom act: activates the NPC1 promoter; Huh7 NPC1 promoter luciferase reporter, 24 h; Potency, µM (highest dose often 9.22 µM), actives largely listed as activators; 320,000 tested, 2.4% active; AID 485313; note: nearly all actives have a fitted effect of over 60% in size
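Readout is luciferase luminescence, reflecting NPC1 promoter activation in stably transfected Huh7 cells after 24 h compound exposure at 37 °C in reduced-serum medium with 10% FBS.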
Rab9 promoter act: activates the Rab9 promoter; Huh7 Rab9 promoter-luciferase reporter, luminescence, 24 h; Potency, µM (top dose mostly 9.22 µM), actives largely listed as activators; 320,000 tested, 2.8% active; note: nearly all actives have a fitted effect of over 60% in size
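Stable Rab9-luc Huh7, 1500 cells/well, 2 h settle; cmpd in DMSO, 24 h, 37 °C/5% CO2; luciferase reagent 10 min RT; luminescence.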
ELG1 genotoxic: induces genotoxicity in HEK293T cells with luciferase-tagged ELG1; HEK293T ELG1-luciferase reporter, luminescence, 16 h; Potency, µM (doses to about 46 µM), hits mostly activators; 330,000 tested, 1.3% active; AID 504466; note: nearly all actives have a fitted effect of over 60% in size
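After overnight (16 hr) compound treatment at 37 °C, ELG1-luciferase HEK293T cells were lysed with ONE-Glo; luminescence quantified 30 min later at room temperature.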
A number is an active result; . = inactive; ? = inconclusive; / = not tested or not shown; [ ] = remark or other dose. Shown are actives, neighbours in structure and some others; about 9.3% of the full set was active somewhere. Calls come from the whole dose curve; as a rule, active = well fitted curve in the direction sought with a large enough effect; inconclusive = small, poorly fitted or top-dose-only effect, or another doubt; inactive = no such curve, though single readings can be large; an effect the other way counts as inactive or inconclusive.

SMILES	ELG1 DNA repair	SMN2 splice up	FLuc counter	NPC1 prom act	Rab9 promoter act	ELG1 genotoxic
CC(=O)Nc1ccc(C(=O)CSc2ncn(-c3ccccc3)n2)cc1	.	7.08µM	.	.	.	?
c1coc(-c2nc3nc4ccccc4nc3n2-c2ccc3c(c2)OCCO3)c1	16µM	.	3.8µM	.	.	.
Clc1ccc(-c2nc3ccccn3c2CN2CCCCC2)cc1	?	.	?	.	.	.
CCc1ccc(Nc2nnc(SCc3cc(=O)n4ccsc4n3)s2)cc1	.	.	?	.	.	.
CCCSc1nsc(SCCC)c1C(N)=O	.	.	.	.	.	.
COc1ccccc1/C=N/Nc1nccnc1Cl	?	.	12µM	.	?	18.4µM
C=CCSc1nccc(-c2nn(-c3ccc(C)cc3)ccc2=O)n1	7.3µM	.	.	.	.	.
CCCCNC(=O)CN1C(=O)c2cccnc2Sc2ccccc21	/	/	.	/	/	/
O=C(COc1ccc(Cl)cc1Cl)NC(=O)NC1CCCC1	?	/	9.5µM	?	?	?
COc1ccccc1NC(=O)NCCCl	.	.	.	.	.	.
Cc1cccc(/C=N\NC(=O)c2csnn2)c1	?	.	8.5µM	?	.	?
COc1ccc(C(=O)c2cc3cccc(OC)c3o2)cc1	?	14µM	9.5µM	3.2µM	3.2µM	?
CN(C)S(=O)(=O)c1ccc(Cl)c(NC(=O)COC(=O)c2cc(-c3ccccc3)nc3ccccc23)c1	?	.	.	.	.	.
COc1ccc(CSCC(=O)NCCC(C)C)cc1	.	/	.	.	.	.
Cc1ccc(NC(=O)CSCc2ccco2)cc1	?	13µM	15µM	?	4µM	?
Cc1ccc(NC(=O)OCc2cc(-c3ccccc3)on2)cc1	?	.	?	.	.	.
COc1ccc(/C=C/C(=O)N2CCN(C)CC2)cc1OC	.	/	.	.	.	.
Nc1[nH]c(N=NC(=O)c2ccc(Cl)cc2)c2ccccc12	?	?	?	.	.	.
CCOC(=O)c1sc2nccc(N(C)C)c2c1N=CNOCc1c(F)cccc1Cl	16µM	.	.	.	.	.
CC(=O)N1C2(C=CC1(C)C(=O)NCc1ccccn1)CCCCC2 (stereo unspecified)	/	.	/	/	/	/
O=C(COC(=O)COc1ccc(Cl)cc1Br)NC1CC1	?	/	/	/	/	.
Cc1ccc(N2CCN(S(=O)(=O)N(C)C)CC2)c(C)c1	.	.	.	.	.	.
CCOC(=O)C1CCN(S(=O)(=O)c2ccccc2)CC1	.	/	.	.	.	.
COC(=O)c1ccc(NC(=O)c2cccc(N3C(=O)C4C5C=CC(C6CC56)C4C3=O)c2)cc1 (stereo unspecified)	?	/	?	.	.	?
Cn1c(-c2ccc(Cl)cc2)cnc1N	.	.	.	.	.	.
SMILES	ELG1 DNA repair	SMN2 splice up	FLuc counter	NPC1 prom act	Rab9 promoter act	ELG1 genotoxic
O=C(NCc1cccs1)O[C@H]1C[C@H]2CC[C@@H]1C2	/	.[9.22 µM]	/	/	/	/
Cc1ccc(NC(=S)N2CCc3[nH]c4ccccc4c3C2)cc1	.	/	.	.	.	.
COc1ccccc1NC(=O)CSc1nnc(Cc2ccccc2)o1	/	.	.	/	/	/
Cc1ccc(SCC(=O)Nc2ccc(N3CCN(C)CC3)c(F)c2)cc1	?	.	15.1µM	?	?	?
Cc1ccc(S[C@@H](CCN2CC[C@H](C)CCC2=O)c2ccccc2)cc1	.	/	.	.	.	.
COc1ccc(C(=O)/C=C/c2cn(CN3CCN(C)CC3)c3ccccc23)cc1	?	.	6.01µM	.	.	?
CCOC(=O)c1ccc(NC(=O)N2CCc3ccccc32)cc1	?	15.8µM	1.9µM	1.78µM	1.78µM	8.2µM
COc1ccccc1NC(=S)NC1CCCCCC1	.	/	?	.	.	.
Cc1ccc(OCC(=O)Nc2ccc(N3CCN(C(=O)c4ccc(C)cc4)CC3)cc2)cc1	?	/	.	.	.	.
O=C(/C=C/c1cccs1)Nc1ccncc1	?	.	13µM	.	.	.
CC(=O)Nc1ccc(C23CC4CC(CC(C4)C2)C3)cc1	?	/	15.1µM	?	.	.
Cc1ccccc1CS(=O)(=O)Cc1ccc(C(=O)NCc2ccc(F)cc2)o1	/	/	.	/	/	/
O=C(NCC(c1cccs1)N1CCOCC1)c1ccc(Cl)c(S(=O)(=O)N2CCOCC2)c1 (stereo unspecified)	?	/	.	.	.	.
CN(C)C=Nc1ccc2nn(-c3ccccc3)nc2c1	?	5.01µM	5.36µM	2.82µM	1µM	?
COC(=O)C1=C(CN2CCN(C)CC2)NC(=O)NC1c1cc(C)ccc1C (stereo unspecified)	.	.	.	.	.	.
COc1ccc(CC(=O)Nc2cccc(-c3nnc(-c4cccc(C)c4)o3)c2)cc1OC	2.91µM	.	?	.	.	.
CCCOC(=O)c1cc(NC(=O)/C=C/c2ccccc2)ccc1O	?	/	15µM	.	.	.
O=C(NC(=S)Nc1ccccc1O)c1ccc(Cl)cc1Cl	?	.	19µM	?	?	?
CC(=O)N1CCN(c2ccc(Oc3ncnc4sccc34)cc2)CC1	21µM	.	.	.	.	.
CC(=O)N1CCN(c2ccccc2NC(=O)COc2ccc(Cl)cc2Cl)CC1	?	.	.	.	.	.
COC(=O)[C@H](Cc1ccccc1)NC(=O)NCc1cccs1	.	.	.	.	.	.
COc1ccc(-c2cn(Cc3ccc4c(c3)C(=O)c3ccccc3C4=O)nn2)cc1	.	/	.	.	.	.
COc1ccc(NC2=NCCC(=O)N2Cc2cccs2)cc1	?	.	.	.	.	.
CCOc1ccc(-c2nc(S(=O)(=O)c3ccccc3)c(NCc3cccnc3)o2)cc1	15µM	?	.	.	.	.
COc1cc([N+](=O)[O-])ccc1NC(=S)N1CCOCC1	.	/	.	.	.	.
Cc1ccc(-c2nc(CS(=O)CC(=O)N3CCN(c4ccc(F)cc4)CC3)c(C)o2)cc1 (stereo unspecified)	.	.	.	.	.	.
CCCCN(C)C(=O)Cn1c(=O)oc2cc(S(=O)(=O)N3CC(C)CC(C)C3)ccc21 (stereo unspecified)	?	/	.	.	.	.
CN(C(=O)/C=C/c1ccc([N+](=O)[O-])s1)c1ccccc1	?	.	.	.	.	.
Cc1cccc2c(C(=O)N3CCN(c4ccccc4)CC3)cc(-c3ccncc3)nc12	.	/	.	.	.	?
